# According to paper PMC7862700, “An all-to-all approach to the identification of sequence-specific readers for epigenetic DNA modifications on cytosine”:
# Assays:
# Test in all cases: DAPPL (digital affinity profiling via proximity ligation, sequencing); 10 mM Tris-HCl pH 7.5, 50 mM NaCl, 1 mM DTT, 4% glycerol, room temperature, 30 min; GST-TFs on glutathione beads, 16-mer random dsDNA library, 0.1% formaldehyde crosslink after washing; high values mean tight binding
# FLI1 = molecular target: T1, FLI1 (Homo sapiens, UniProt Q01543 1-452); conditions: protein: recombinant; tags: N-terminal GST; dsDNA, one strand shown
# T1 sequence: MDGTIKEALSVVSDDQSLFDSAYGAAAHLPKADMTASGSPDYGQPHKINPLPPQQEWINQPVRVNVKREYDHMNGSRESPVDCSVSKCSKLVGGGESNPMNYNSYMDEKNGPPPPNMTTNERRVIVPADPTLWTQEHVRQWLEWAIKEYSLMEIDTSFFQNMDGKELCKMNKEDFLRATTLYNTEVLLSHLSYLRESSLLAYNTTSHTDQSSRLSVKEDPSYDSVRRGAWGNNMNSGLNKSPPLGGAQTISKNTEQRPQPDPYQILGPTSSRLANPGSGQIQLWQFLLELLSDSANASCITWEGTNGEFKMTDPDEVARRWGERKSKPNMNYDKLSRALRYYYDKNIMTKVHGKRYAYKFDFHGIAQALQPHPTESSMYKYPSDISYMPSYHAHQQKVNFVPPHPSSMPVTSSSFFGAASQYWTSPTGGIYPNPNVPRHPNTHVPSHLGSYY
# Outline: (§1)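 Human transcription factors carrying a GST fusion were produced in yeast, bound to glutathione beads, tagged with DNA barcodes and pooled together with a tag-only sample. Each pool was held with 200 nmole of a random double-stranded 16-mer DNA library in Tris/NaCl/DTT/glycerol buffer for 30 min at room temperature, then washed, crosslinked in 0.1% formaldehyde, proximity-ligated with BsaI/T4 ligase (1 h, 37 °C), PCR-amplified and sequenced on an Illumina NextSeq500. Binding signal is the read frequency of each hexamer for a given factor divided by its frequency in the tag-only sample.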
# ELK1 = molecular target: T2, ELK1 (Homo sapiens, UniProt P19419 1-428); conditions: protein: recombinant; tags: N-terminal GST; dsDNA, one strand shown
# T2 sequence: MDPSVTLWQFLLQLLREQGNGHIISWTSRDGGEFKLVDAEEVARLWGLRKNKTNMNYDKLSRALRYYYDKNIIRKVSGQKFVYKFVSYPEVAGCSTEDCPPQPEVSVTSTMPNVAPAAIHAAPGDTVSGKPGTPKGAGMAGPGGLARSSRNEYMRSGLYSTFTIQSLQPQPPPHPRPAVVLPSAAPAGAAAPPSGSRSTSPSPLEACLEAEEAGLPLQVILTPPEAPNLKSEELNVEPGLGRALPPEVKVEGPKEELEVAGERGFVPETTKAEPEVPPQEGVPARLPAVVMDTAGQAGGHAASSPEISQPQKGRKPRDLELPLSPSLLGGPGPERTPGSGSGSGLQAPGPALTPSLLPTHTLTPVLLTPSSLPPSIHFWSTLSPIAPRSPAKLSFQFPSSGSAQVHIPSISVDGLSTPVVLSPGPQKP
# Outline: as §1
# GABPA = molecular target: T3, GABPA (Homo sapiens, UniProt Q06546 1-454); conditions: protein: recombinant; tags: N-terminal GST; dsDNA, one strand shown
# T3 sequence: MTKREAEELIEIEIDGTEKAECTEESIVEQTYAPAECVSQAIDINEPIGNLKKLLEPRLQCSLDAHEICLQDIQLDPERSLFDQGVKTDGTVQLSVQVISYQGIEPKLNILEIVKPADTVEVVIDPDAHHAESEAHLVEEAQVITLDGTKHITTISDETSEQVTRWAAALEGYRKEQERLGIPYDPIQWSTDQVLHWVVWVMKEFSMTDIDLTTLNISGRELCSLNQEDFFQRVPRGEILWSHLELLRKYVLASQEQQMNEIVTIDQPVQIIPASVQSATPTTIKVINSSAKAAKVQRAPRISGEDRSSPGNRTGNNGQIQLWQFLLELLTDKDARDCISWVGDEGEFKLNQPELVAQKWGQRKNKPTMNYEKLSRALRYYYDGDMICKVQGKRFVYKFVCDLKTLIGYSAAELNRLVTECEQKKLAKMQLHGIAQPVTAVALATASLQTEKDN
# Outline: as §1
# ERG = molecular target: T4, ERG (Homo sapiens, UniProt P11308 1-479); conditions: protein: recombinant; tags: N-terminal GST; dsDNA, one strand shown
# T4 sequence: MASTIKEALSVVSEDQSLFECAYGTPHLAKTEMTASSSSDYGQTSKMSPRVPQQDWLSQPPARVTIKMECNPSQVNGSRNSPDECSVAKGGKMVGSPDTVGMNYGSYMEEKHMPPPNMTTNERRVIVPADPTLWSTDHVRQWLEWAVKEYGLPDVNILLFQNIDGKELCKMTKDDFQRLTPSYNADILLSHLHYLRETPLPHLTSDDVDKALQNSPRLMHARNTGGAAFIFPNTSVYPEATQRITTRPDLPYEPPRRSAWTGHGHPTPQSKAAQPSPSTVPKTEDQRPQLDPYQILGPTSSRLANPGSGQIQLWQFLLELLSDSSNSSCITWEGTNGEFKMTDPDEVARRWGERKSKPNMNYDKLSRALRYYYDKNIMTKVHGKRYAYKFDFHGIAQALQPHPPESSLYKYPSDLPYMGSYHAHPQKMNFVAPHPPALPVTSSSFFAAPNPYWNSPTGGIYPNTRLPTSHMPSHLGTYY
# Outline: as §1
# ELF1 = ELF1 (Homo sapiens, UniProt P32519 1-619); conditions: protein: recombinant; tags: N-terminal GST; dsDNA, one strand shown
# Outline: as §1
# EHF = molecular target: T5, EHF (Homo sapiens, UniProt Q9NZC4 1-300); conditions: protein: recombinant; tags: N-terminal GST; dsDNA, one strand shown
# T5 sequence: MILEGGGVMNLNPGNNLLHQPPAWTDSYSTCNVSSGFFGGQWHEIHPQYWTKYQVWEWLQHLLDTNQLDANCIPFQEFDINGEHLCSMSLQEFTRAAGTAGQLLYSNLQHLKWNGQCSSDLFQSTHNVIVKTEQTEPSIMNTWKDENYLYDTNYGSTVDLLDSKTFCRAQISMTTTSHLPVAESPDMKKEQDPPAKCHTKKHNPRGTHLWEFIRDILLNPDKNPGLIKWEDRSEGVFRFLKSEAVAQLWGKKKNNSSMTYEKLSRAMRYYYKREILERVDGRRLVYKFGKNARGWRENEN
# Outline: as §1
# SPI1 = SPI1 (Homo sapiens, UniProt P17947 1-270); conditions: protein: recombinant; tags: N-terminal GST; dsDNA, one strand shown
# Outline: as §1
# SPIB = SPIB (Homo sapiens, UniProt Q01892 1-262); conditions: protein: recombinant; tags: N-terminal GST; dsDNA, one strand shown
# Outline: as §1
# ELK3 = molecular target: T6, ELK3 (Homo sapiens, UniProt P41970 1-407); conditions: protein: recombinant; tags: N-terminal GST; dsDNA, one strand shown
# T6 sequence: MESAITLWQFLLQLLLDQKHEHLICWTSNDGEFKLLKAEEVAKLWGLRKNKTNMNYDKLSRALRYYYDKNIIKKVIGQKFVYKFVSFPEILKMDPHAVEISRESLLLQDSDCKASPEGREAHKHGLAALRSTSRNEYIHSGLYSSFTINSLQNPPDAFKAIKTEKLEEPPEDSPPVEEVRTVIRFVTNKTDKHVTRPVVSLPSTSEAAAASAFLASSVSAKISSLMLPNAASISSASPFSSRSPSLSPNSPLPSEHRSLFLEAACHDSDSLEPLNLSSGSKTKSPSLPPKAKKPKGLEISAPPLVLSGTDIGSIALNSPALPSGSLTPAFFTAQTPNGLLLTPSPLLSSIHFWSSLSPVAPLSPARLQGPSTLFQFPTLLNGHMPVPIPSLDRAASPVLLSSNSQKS
# Outline: as §1
# FEV = molecular target: T7, FEV (Homo sapiens, UniProt Q99581 1-238); conditions: protein: recombinant; tags: N-terminal GST; dsDNA, one strand shown
# T7 sequence: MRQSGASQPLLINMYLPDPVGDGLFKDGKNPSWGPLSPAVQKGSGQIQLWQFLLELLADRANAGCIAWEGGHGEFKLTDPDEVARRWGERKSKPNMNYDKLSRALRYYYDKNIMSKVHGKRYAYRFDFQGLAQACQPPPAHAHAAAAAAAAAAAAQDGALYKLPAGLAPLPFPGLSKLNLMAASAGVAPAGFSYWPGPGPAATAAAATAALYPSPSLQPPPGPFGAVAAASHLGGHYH
# Outline: as §1
# ETV5 = ETV5 (Homo sapiens, UniProt P41161 1-510); conditions: protein: recombinant; tags: N-terminal GST; dsDNA, one strand shown
# Outline: as §1
# HSF1 = HSF1 (Homo sapiens, UniProt Q00613 1-529); conditions: protein: recombinant; tags: N-terminal GST; chain copies: 3; dsDNA, one strand shown
# Outline: as §1
# SPIC = molecular target: T8, SPIC (Homo sapiens, UniProt Q8N5J4 1-248); conditions: protein: recombinant; tags: N-terminal GST; dsDNA, one strand shown
# T8 sequence: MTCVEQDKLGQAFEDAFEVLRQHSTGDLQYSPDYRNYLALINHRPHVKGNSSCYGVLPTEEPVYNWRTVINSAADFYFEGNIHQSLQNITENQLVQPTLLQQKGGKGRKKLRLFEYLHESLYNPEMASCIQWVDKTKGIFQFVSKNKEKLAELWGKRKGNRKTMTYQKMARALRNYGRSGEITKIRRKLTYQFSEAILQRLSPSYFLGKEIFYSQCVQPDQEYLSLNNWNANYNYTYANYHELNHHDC
# Outline: as §1
# ELF4 = ELF4 (Homo sapiens, UniProt Q99607 1-663); conditions: protein: recombinant; tags: N-terminal GST; dsDNA, one strand shown
# Outline: as §1
# ELK4 = molecular target: T9, ELK4 (Homo sapiens, UniProt P28324-2 1-405); conditions: protein: recombinant; tags: N-terminal GST; dsDNA, one strand shown
# T9 sequence: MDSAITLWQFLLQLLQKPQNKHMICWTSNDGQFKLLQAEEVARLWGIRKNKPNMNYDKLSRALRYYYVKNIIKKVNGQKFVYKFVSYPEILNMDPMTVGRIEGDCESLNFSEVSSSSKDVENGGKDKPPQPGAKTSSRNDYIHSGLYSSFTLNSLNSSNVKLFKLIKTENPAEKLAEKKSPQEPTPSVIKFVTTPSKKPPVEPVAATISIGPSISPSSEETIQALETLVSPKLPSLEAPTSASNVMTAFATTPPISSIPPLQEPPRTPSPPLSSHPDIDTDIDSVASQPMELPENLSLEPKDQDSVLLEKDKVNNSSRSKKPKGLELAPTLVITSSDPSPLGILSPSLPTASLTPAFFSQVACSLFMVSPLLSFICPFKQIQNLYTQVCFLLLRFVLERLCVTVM
# Outline: as §1
# ETV2 = molecular target: T10, ETV2 (Homo sapiens, UniProt O00321 1-342); conditions: protein: recombinant; tags: N-terminal GST; dsDNA, one strand shown
# T10 sequence: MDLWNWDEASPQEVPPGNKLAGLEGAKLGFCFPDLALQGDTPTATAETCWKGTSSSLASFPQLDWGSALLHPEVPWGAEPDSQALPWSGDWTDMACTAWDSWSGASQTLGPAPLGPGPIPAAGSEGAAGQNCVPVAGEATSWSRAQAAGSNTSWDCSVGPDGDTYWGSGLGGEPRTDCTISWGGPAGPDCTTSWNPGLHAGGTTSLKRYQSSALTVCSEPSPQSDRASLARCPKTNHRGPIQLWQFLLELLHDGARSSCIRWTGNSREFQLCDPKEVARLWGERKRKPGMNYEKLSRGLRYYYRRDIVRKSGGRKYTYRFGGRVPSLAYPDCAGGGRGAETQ
# Outline: as §1
# ELF3 = molecular target: T11, ELF3 (Homo sapiens, UniProt P78545 1-371); conditions: protein: recombinant; tags: N-terminal GST; dsDNA, one strand shown
# T11 sequence: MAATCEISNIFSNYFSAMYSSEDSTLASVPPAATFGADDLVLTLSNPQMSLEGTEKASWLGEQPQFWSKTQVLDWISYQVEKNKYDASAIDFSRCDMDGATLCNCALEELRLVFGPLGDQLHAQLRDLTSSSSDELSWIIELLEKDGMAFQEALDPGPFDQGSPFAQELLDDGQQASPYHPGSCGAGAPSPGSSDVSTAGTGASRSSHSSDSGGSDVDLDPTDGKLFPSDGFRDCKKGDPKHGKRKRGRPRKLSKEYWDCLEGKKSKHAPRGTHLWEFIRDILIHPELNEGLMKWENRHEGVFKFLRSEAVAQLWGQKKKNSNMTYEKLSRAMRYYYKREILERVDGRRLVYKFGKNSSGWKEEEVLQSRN
# Outline: as §1
# CRX = CRX (Homo sapiens, UniProt O43186 1-299); conditions: protein: recombinant; tags: N-terminal GST; dsDNA, one strand shown
# Outline: as §1
# ETV1 = ETV1 (Homo sapiens, UniProt P50549 1-477); conditions: protein: recombinant; tags: N-terminal GST; dsDNA, one strand shown
# Outline: as §1
# Sequence of CRX (O43186 whole entry): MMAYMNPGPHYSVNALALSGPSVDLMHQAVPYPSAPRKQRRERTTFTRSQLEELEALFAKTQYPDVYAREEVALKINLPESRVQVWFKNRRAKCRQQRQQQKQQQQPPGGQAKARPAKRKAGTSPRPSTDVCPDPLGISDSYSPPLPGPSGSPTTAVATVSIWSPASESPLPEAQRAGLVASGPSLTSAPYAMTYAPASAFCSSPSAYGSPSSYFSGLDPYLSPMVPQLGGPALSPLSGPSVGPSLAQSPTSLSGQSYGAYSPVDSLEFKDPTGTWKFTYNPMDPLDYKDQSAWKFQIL
# Sequence of ETV1 (P50549 whole entry): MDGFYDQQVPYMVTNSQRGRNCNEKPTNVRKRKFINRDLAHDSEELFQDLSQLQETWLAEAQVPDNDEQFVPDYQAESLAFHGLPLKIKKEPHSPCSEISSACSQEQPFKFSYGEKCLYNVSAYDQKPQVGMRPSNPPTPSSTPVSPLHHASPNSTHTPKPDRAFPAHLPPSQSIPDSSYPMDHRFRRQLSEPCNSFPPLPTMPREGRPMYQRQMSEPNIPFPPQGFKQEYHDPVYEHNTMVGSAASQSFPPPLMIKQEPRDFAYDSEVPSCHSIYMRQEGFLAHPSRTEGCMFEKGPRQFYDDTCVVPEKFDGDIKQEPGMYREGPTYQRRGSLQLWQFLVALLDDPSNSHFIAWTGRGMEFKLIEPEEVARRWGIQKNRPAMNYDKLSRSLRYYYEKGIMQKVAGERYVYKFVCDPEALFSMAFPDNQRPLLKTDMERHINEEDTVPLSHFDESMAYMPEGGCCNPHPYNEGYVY
# Sequence of ELF1 (P32519 whole entry): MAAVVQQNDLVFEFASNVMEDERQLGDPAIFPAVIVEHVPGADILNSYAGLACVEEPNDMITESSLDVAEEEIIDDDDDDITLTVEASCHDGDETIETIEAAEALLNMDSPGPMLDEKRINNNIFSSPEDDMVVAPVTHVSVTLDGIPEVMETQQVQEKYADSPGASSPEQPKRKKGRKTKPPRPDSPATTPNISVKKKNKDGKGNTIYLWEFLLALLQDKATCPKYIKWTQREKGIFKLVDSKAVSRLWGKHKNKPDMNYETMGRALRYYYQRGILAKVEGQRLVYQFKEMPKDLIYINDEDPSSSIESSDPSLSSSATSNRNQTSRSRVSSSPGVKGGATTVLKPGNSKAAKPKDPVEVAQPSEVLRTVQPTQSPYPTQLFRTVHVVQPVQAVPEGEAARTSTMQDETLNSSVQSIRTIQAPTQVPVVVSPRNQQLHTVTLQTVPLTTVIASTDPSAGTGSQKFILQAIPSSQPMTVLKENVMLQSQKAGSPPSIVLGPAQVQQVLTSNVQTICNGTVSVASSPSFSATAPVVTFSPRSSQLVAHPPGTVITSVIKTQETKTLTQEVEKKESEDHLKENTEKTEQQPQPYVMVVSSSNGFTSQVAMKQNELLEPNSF
# Sequence of ELF4 (Q99607 whole entry): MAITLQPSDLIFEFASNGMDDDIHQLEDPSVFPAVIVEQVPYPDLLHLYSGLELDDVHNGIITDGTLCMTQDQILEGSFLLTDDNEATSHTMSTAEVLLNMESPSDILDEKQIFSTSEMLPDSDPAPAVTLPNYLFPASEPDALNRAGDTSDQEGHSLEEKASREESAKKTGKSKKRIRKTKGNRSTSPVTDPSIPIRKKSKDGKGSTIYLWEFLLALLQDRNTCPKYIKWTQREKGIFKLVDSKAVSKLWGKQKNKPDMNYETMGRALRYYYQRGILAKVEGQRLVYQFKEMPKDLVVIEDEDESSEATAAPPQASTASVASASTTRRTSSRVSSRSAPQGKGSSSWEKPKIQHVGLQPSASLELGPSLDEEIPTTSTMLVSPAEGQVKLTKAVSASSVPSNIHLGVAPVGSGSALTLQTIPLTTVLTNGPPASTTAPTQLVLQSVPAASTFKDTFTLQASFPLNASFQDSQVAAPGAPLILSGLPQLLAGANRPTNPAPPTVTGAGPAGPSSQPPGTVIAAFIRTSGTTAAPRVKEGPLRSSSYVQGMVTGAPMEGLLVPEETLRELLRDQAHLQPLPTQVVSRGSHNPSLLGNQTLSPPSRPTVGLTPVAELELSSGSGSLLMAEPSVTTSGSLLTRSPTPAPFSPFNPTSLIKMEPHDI
# Sequence of ETV5 (P41161 whole entry): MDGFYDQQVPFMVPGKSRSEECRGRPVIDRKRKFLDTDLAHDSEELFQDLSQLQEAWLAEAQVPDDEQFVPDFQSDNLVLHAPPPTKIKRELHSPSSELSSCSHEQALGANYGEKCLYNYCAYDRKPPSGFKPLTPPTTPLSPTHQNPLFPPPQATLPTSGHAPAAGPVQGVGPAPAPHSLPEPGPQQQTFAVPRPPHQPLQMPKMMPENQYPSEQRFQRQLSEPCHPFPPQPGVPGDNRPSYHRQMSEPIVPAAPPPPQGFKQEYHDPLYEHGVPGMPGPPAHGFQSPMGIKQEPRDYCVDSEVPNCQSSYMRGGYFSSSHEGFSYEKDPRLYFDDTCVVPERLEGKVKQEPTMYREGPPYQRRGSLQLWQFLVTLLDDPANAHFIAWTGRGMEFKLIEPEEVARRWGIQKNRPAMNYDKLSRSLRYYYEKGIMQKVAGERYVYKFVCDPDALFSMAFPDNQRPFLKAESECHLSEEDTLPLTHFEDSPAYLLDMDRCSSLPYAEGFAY
# Sequence of SPIB (Q01892 whole entry): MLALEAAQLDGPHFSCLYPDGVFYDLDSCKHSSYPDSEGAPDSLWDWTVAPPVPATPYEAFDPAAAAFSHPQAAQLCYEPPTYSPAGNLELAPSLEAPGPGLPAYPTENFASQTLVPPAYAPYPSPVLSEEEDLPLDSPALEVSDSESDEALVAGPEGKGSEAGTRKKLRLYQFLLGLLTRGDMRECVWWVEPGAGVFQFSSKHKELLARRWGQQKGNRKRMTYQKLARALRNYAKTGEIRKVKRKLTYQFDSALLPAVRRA
# Sequence of HSF1 (Q00613 whole entry): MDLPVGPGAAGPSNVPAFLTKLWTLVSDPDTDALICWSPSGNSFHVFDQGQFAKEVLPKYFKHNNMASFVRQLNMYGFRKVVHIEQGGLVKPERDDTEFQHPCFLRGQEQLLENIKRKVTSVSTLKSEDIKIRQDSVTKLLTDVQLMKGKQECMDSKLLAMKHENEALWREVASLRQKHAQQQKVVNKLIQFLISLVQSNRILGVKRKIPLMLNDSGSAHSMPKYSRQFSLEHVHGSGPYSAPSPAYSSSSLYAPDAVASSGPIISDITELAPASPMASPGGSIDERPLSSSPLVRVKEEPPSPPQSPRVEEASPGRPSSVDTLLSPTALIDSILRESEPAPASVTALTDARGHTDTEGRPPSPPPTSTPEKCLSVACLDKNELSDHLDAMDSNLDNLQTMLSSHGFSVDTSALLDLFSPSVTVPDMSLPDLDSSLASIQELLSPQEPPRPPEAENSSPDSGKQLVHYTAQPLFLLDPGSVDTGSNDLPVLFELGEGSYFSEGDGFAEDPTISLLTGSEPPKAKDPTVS
sequence,measurement,setting,value
TACGAA,binding signal,FLI1,"1.15 fold enrichment (6-mer frequency, TF over GST control)"
same,binding signal,ELK1,"1.23 fold enrichment (6-mer frequency, TF over GST control)"
same,binding signal,GABPA,"1.3 fold enrichment (6-mer frequency, TF over GST control)"
same,binding signal,ERG,"1.23 fold enrichment (6-mer frequency, TF over GST control)"
same,binding signal,ELF1,"1.28 fold enrichment (6-mer frequency, TF over GST control)"
same,binding signal,EHF,"1.22 fold enrichment (6-mer frequency, TF over GST control)"
same,binding signal,SPI1,"1.15 fold enrichment (6-mer frequency, TF over GST control)"
same,binding signal,SPIB,"1.19 fold enrichment (6-mer frequency, TF over GST control)"
same,binding signal,ELK3,"1.25 fold enrichment (6-mer frequency, TF over GST control)"
same,binding signal,FEV,"1.29 fold enrichment (6-mer frequency, TF over GST control)"
same,binding signal,ETV5,"1.21 fold enrichment (6-mer frequency, TF over GST control)"
same,binding signal,HSF1,"1.38 fold enrichment (6-mer frequency, TF over GST control)"
same,binding signal,SPIC,"1.11 fold enrichment (6-mer frequency, TF over GST control)"
same,binding signal,ELF4,"1.31 fold enrichment (6-mer frequency, TF over GST control)"
same,binding signal,ELK4,"1.23 fold enrichment (6-mer frequency, TF over GST control)"
same,binding signal,ETV2,"1.16 fold enrichment (6-mer frequency, TF over GST control)"
same,binding signal,ELF3,"1.25 fold enrichment (6-mer frequency, TF over GST control)"
same,binding signal,CRX,"1.32 fold enrichment (6-mer frequency, TF over GST control)"
same,binding signal,ETV1,"1.24 fold enrichment (6-mer frequency, TF over GST control)"
